High-throughput results deposited in PubChem by National Center for Advancing Translational Sciences (NCATS).
WRN helicase inh = WRN helicase (human) inhibition; Q14191; WRN helicase unwinding, fluorescent forked duplex, kinetic; Potency, µM (highest dose often 114 µM), for the others: at the highest dose activity change, negative = inhibition, most hits filed as inhibitors; 0.46% of 360,000 active; further: potency means the concentration at half of the fitted maximal effect; on the % scale 0 is the no-effect control and ±100 the full control effect; nearly all actives have a fitted effect of over 55% in size
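Kinetic red-fluorescence monitoring (525/598 nm) tracks WRN helicase activity after 100 nM fluorophore-quencher forked duplex and 2 mM ATP are added to 20 nM enzyme pretreated 15 min at room temperature with compound.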
Pol eta inh = blocks human DNA polymerase eta activity; Q9Y253; recombinant Pol eta, fluorescent DNA replication assay; Potency, µM (top dose mostly 114 µM), for the others: top-dose activity change, negative = inhibition, usual class: inhibitors; 1.2% of 390,000 active; AID 588591; further: potency means the concentration at half of the fitted maximal effect; on the % scale 0 is the no-effect control and ±100 the full control effect
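Fluorescent replication assay: 50 nM final substrate added after a 15 min room-temperature compound preincubation with 10 nM enzyme. Signal taken at 0 min and again at 10 min.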
PI5P4Ka inh = blocks human PI5P4K alpha kinase activity; P48426; max response, %; PI5P4Kalpha enzyme, ADP-Glo luminescence, 60 min; stronger effect = lower value; AID 652105; 1.2% of 330,000 active; active means max response of -50% or lower; inconclusive means between -30% and -50%; inactive means -30% or higher; further: value at the top dose of about 77 µM; on the % scale 0 is the no-effect control and ±100 the full control effect
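PI5P4Kalpha ADP-Glo assay; 5 microM ATP final; 60 min RT reaction; HEPES pH 7.4/EGTA/CHAPS, 5% DMSO; controls lacking substrate or enzyme; luminescent end-point.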
POLI inh = DNA polymerase iota (human) inhibition; Q9UNA4; Pol iota fluorescent replication assay, 10 min; Potency, µM (doses to about 115 µM), without a hit: top-dose activity, negative = inhibition, most hits filed as inhibitors; 1% of 390,000 active; AID 588590; further: potency means the concentration at half of the fitted maximal effect
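Fluorescent replication assay read twice, at 0 min and 10 min after adding 50 nM (final) substrate. Enzyme (10 nM) and compounds were first incubated 15 min at room temperature; enzyme-free buffer wells were negative controls.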
Pol beta inh = inhibitors of human DNA polymerase beta | P06746 | Potency, µM (highest dose often 114 µM), for the others: at the highest dose activity change, negative = inhibition, most hits filed as inhibitors | Pol beta primer extension/strand displacement, fluorescence kinetic | AID 485314 | 1.3% of 340,000 active; further: potency means the concentration at half of the fitted maximal effect; on the % scale 0 is the no-effect control and ±100 the full control effect
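Values derive from four-parameter Hill fits of normalized kinetic data: reads at 0 and 10 min following addition of 50 nM substrate to 10 nM Pol beta preincubated 15 min with compound.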
POLK inh = DNA polymerase kappa (human) inhibition; purified Pol kappa, fluorescent DNA synthesis assay, 10 min; Potency, µM (series often up to 107 µM), for inactives: at the highest dose activity, negative = inhibition, usual class: inhibitors; Q9UBT6; 0.53% of 400,000 active; AID 588579; further: potency means the concentration at half of the fitted maximal effect; on the % scale 0 is the no-effect control and ±100 the full control effect
Target sequence (Q9UBT6 whole entry, looked up): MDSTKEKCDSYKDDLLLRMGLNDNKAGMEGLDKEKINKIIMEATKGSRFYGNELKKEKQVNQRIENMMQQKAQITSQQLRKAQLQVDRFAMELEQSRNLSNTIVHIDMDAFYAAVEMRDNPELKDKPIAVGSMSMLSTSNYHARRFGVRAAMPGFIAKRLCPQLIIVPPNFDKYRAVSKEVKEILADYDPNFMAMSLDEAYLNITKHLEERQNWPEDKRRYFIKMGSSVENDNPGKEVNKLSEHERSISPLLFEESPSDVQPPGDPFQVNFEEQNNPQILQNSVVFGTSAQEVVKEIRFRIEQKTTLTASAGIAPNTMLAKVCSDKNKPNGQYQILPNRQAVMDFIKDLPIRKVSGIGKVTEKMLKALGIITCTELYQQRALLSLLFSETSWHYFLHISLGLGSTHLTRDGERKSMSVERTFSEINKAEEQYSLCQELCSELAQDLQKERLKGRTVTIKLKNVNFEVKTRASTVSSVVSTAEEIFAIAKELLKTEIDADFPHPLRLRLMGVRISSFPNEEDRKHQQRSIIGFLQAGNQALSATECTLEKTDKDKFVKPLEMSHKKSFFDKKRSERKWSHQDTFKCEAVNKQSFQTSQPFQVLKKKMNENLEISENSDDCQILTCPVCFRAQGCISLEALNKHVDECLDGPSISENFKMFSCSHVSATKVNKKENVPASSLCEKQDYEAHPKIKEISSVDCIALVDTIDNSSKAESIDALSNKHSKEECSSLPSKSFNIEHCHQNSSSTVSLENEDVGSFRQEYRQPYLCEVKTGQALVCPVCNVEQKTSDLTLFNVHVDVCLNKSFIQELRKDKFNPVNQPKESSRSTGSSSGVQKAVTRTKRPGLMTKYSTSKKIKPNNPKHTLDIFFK
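Activity was followed as the change in fluorescence between reads at 0 and 10 min after starting the reaction with 50 nM substrate. Beforehand, 10 nM polymerase had been preincubated with compound for 15 min at room temperature.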
The depositor's hits bear a star; ? = inconclusive; · = no result shown; ! = repeats disagree; [ ] = another dose, or the depositor's remark. Most compounds without a hit are left out; they make up all but 2.8% or so of the library. Unless noted, the call rests on the fitted dose curve; in most records, active means well fitted curve in the direction sought with a large enough effect; inconclusive means small, poorly fitted or top-dose-only effect, or another doubt; inactive means no such curve, though single readings can be large; an effect the other way counts as inactive or inconclusive.

SMILES	WRN helicase inh	Pol eta inh	PI5P4Ka inh	POLI inh	Pol beta inh	POLK inh
COc1ccccc1CN1CCNC(=O)C1CC(=O)N(C)Cc1ccon1 (stereo unspecified)	7%	-13%	3	-29%	-10%	-7%
CCOC(=O)c1ccc2nc(C)cc(Nc3ccc(OC(C)C)cc3)c2c1	·	-19%	·	11%	14%	1%
Cc1ccc(C2C(C#N)=C(N)SC(N)=C2C#N)c(C)c1	-32%	9%	-63*	25µM*	-7%	-7%
CCCCCCCCCC(=O)N[C@@H]1c2cc(OC)c(OC)cc2C[C@H]1O	0%	-11%	12	3%	·	-8%
CC1=C(c2ccc(F)cc2)S(=O)(=O)N=C1N1CCC(C(=O)NCCc2ccco2)CC1	·	·	·	-26%	25µM*	-18%
CCOc1cccc(NC(=O)/C(C#N)=C\c2cn(CC(=O)O)c3ccccc23)c1	-6%	?	-23	-2%	50µM*	0%
N#CC(=Cc1ccc(O)c(O)c1)C(=O)NCc1ccccc1	·	·	·	71µM*	·	-29%
CC(=O)Nc1ccc(S(=O)(=O)N/N=C/c2ccc(C)o2)cc1	-3%	?	-23	25µM*	?	-14%
O=C(CCN1CCN(c2ccccc2)CC1)N/N=C/c1ccc([N+](=O)[O-])o1	-10%	?	-18	?	71µM*	-7%
CCCCN(C)S(=O)(=O)c1ccc(NC2=NS(=O)(=O)c3ccccc32)cc1	·	-8%	·	-28%	0%	0%
Cn1nnnc1SCC1=C(C(=O)O)N2C(=O)C(NC(=O)C(OC=O)c3ccccc3)C2SC1 (stereo unspecified)	·	·	·	·	·	22µM*
CCc1ccc(NC(=O)C(C)OC(=O)c2ccc(NS(=O)(=O)c3ccc(C)c([N+](=O)[O-])c3)cc2)cc1 (stereo unspecified)	-2%[11.6 µM]	79µM*	9	?	-2%	?
CCc1cccc(CC)c1NC(=O)CSc1nc2ccc(N3C(=O)C4C5C=CC(C5)C4C3=O)cc2s1 (stereo unspecified)	8%	-13%	-1	-6%	-16%	-1%
Cc1ccc(NNS(=O)(=O)c2ccc(C)cc2)cc1	?	-13%	-63*	?	2%	-16%
Cc1ccc(C(=O)Oc2coc(CSc3nnc(NC(=O)c4cccs4)s3)cc2=O)cc1	-13%[11.6 µM]	?	?	?	25µM*	?
Cc1ccc(-n2c(CCC(=O)O)ccc2-c2cccs2)cc1Cl	·	1%	·	?	2.5µM*	2%
Cn1c(=O)c(NCCc2ccccc2)c2c3c(cccc31)C(=O)c1ccccc1-2	40µM*	?	2	?	14µM*	?
S=c1[nH]nc(-c2cc(-c3ccco3)[nH]n2)n1-c1cccc2ccccc12	-33%	?	·	?	25µM*	-15%
Cc1c(CC(=O)NCCCC(=O)O)c(=O)oc2cc3occ(-c4ccccc4)c3cc12	-13%	17%	-6	-19%	24%	-9%
CCC1=NN2C(=N)/C(=C/c3ccc(OS(=O)(=O)c4ccccc4)cc3)C(=O)N=C2S1	-28%[57.1 µM]	45µM*	-63*	1%	?	-11%
CCN(CC(=O)Nc1ccccc1C(F)(F)F)C(=O)CCc1nc2ccccc2c(=O)[nH]1	1%	2%	4	6%	12%	-16%
C[C@@H](NC(=O)/C(C#N)=C/c1ccc(O)c(O)c1)c1ccccc1	-14%	14µM*!	-2	?	10%[57.1 µM]	?
CCC(=O)N1CCc2cc(Br)cc(S(=O)(=O)CCC(=O)Nc3ccc(C)c(C)c3)c21	·	-15%	·	9%	?	-5%[60.1 µM]
CN(C)/C=C1/Sc2ccccc2C1=O	3%	7%	2	-2%	9%	-11%
Cc1[nH]n(-c2ccccc2)c(=O)c1C=Nc1cnc2ccccc2c1	-12%	?	-1	?	?	-2%
SMILES	WRN helicase inh	Pol eta inh	PI5P4Ka inh	POLI inh	Pol beta inh	POLK inh
CC1(OC(=O)CCc2ccccc2)C(=O)C=C2C=C(c3ccc(C#N)cc3)N(c3ccccc3)C=C2C1=O (stereo unspecified)	1%	-2%	?	16%	20%	-8%
C=CCOC(=O)c1[nH]c2c(c1C)C(=O)CC(c1ccco1)C2 (stereo unspecified)	?	25µM*	-61*	?	13µM*	?
N#Cc1c(C(F)(F)F)cc(-c2ccccc2)[nH]c1=O	-7%	-16%	·	14%	3%	4%
CC(C)CN1C(=O)c2ccc(C(=O)Nc3ccccc3C(=O)O)cc2C1=O	-2%	0%	-64*	12%	-2%	-8%
CC(/C=C1\SC(=S)N(NC(=O)c2ccc(C)cc2)C1=O)=C\c1ccccc1	-15%	4%	1	-2%	2%	-22%
O=C(Nc1ccc2oc(-c3cccnc3)nc2c1)c1ccc2c(c1)OCCO2	?	?	-8	?	14µM*	?
Oc1cc(NCCN2CCOCC2)cc2cccnc12	·	-9%	·	7.1µM*	·	-10%
C[N+](C)(C)CC(=O)N/N=C/c1c2ccccc2cc2ccccc12	11%[11.6 µM]	-13%	1	-20%	45µM*	-19%
O=S(=O)(c1ccc(-c2n[nH]c(=S)o2)cc1)N1CCCCC1	-18%	-6%	-77*	44%	46%	-7%
CCOC(=O)c1c(C)oc2c(F)c(F)c(F)c(F)c2c1=O	-17%[57.1 µM]	?	-19	?	-22%	79µM*
CCCCCCCCSc1nnc2[nH]c(=O)cc(N)n12	?	-17%	-50*	6%	-25%	3%
Cc1ccc(NC(=O)Cn2cc(C(=O)C3CCCCC3)c3ccccc32)cc1	·	·	·	-25%	0%	-21%
Cc1ccc(NC(=O)/C(C#N)=C/c2ccc(-c3ccc(Cl)c(C(=O)O)c3)o2)cc1C	·	-9%	·	-23%	-21%	?
NC(=O)c1ncn([C@@H]2O[C@H](CNCc3ccc(OCC(=O)Nc4nccs4)cc3)[C@@H](O)[C@H]2O)n1	-4%	2%	-64*	-45%	·	-9%
Cc1ccnc(SCC(=O)Nc2sc3c(c2C#N)CCCC3)n1	-2%	-15%	2	0%	-1%	-7%
